Source: PubChem BioAssay (NCATS)
Values joined by “and” are separate entries in the source; they are usually repeats but may differ in a detail not shown here. Equal entries are not always repeated. Results filed as inconclusive are left out. Active and inactive are the calls of the source. The call rests on the fitted dose curve; in most records, active means well fitted inhibition curve with a large enough effect; inconclusive means small, poorly fitted or top-dose-only effect; inactive means flat fitted curve, though single readings scatter.

How the values were obtained:
CRL-7250 = normal cell line; assay: Cytotoxic Profiling of Annotated Libraries Using Quantitative High-Throughput Screening (AID 1296008); details: Five cell lines viability, CellTiter-Glo ATP luminescence, 48-72 h; max response: stronger effect = lower value; on max response: on the % scale 0 is the no-effect control and ±100 the full control effect
Method in brief: (§1)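 Cells exposed to compounds for 48 or 72 hr at 37 degrees Celsius. Viability read as ATP-coupled luminescence with CellTiter-Glo after 10 min at room temperature.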

HEK293 = assay: as above; details: Five cell lines viability, CellTiter-Glo ATP luminescence, 48-72 h; max response: stronger effect = lower value
Method in brief: as §1

HaCat = assay: as above; details: Five cell lines viability, CellTiter-Glo ATP luminescence, 48-72 h; max response: stronger effect = lower value
Method in brief: as §1

PC26 = assay: qHTS profiling for inhibitors of Plasmodium falciparum proliferation (AID 504749);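 further: 0% = DMSO vehicle and full inhibition = artemisinin control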; details: P. falciparum in erythrocytes, SYBR Green DNA, 72 h; series mostly up to 28.7 µM
Method in brief: (§2)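 Readout was DNA-dye fluorescence from lysed cultures, ex 485/em 535 nm. Parasitized red cells had grown 72 h with compound; data scaled between 0.29 uM artemisinin and DMSO wells and corrected using vehicle-only plates.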

PC49 = assay: as above; details: P. falciparum in erythrocytes, SYBR Green DNA, 72 h; series mostly up to 28.7 µM
Method in brief: as §2

SC27B = assay: as above; details: P. falciparum in erythrocytes, SYBR Green DNA, 72 h; series mostly up to 28.7 µM
Method in brief: as §2

TAB109 = assay: as above; details: P. falciparum in erythrocytes, SYBR Green DNA, 72 h; series mostly up to 28.7 µM
Method in brief: as §2

TAB113 = assay: as above; details: P. falciparum in erythrocytes, SYBR Green DNA, 72 h; series mostly up to 28.7 µM
Method in brief: as §2

TAB165 = assay: as above; details: P. falciparum in erythrocytes, SYBR Green DNA, 72 h; series mostly up to 28.7 µM
Method in brief: as §2
Further: nearly all actives have a fitted effect of over 60% in size.

C=C(CO)C(=O)O[C@H]1C/C(C)=C/CC/C(CO)=C/[C@H]2OC(=O)C(=C)[C@H]12
inactive: max response (CRL-7250) -2.43% | max response (HEK293) -5.5% | outcome (HaCat)

COC(=O)C1(C)CCC(=O)C2(C)c3c(O)cc(C(C)C)cc3C(O)C(OC(C)=O)C12 (stereo unspecified)
inactive: max response (CRL-7250) -1.03% | max response (HEK293) -0.554% | max response (HaCat) -0.878%

C[C@]12CC[C@@H](O)C[C@H]1CC[C@@H]1[C@@H]2CC[C@]2(C)C(=O)CC[C@@H]12
inactive: max response (CRL-7250) -3.83% | max response (HEK293) -17.8% | max response (HaCat) -0.89%

COC1CC(OC2CCC3(C)C(=CCC4C3CCC3(C)C(C(C)OC5OC(COC6OC(CO)C(O)C(O)C6O)C(O)C(O)C5O)CCC43O)C2)OC(C)C1OC1OC(C)C(O)C(OC)C1O (stereo unspecified)
inactive: max response (CRL-7250) -7.32% | max response (HEK293) -6.75% | outcome (HaCat)

CN1C(=O)c2ccccc2NC(=O)C1Cc1ccccc1 (stereo unspecified)
inactive: max response (CRL-7250) 3.07% | outcome (HEK293) | max response (HaCat) 2.89%

CC(C)(O)[C@H]1O[C@H]2CC[C@@]3(C)[C@@](O)(CC[C@H]4Cc5c([nH]c6ccccc56)[C@@]43C)C2=CC1=O
inactive: max response (CRL-7250) -14.1% | max response (HEK293) 2.88% | max response (HaCat) 0.588%

CCCCCOc1cc2c(cc1-c1cc(/C=C/C(=O)O)ccc1O)C(C)(C)CCC2(C)C
inactive: max response (CRL-7250) -2.58% | outcome (HEK293) | outcome (HaCat)

C/C=C(\C)C(=O)OC1CC2C(C)(C)OC(=O)CC(OC(C)=O)C2(C)C2CC(OC(=O)C(C)C)C3(C)C(c4ccoc4)CC4OC43C12C (stereo unspecified)
inactive: outcome (CRL-7250) | max response (HEK293) -0.997% | outcome (HaCat)

CCCCCCn1c(=O)c(C(=O)Nc2ccc(C(=O)OCCC)cc2)c(O)c2ccccc21
inactive: max response (CRL-7250) 0.836% | outcome (HEK293) | outcome (HaCat)

CCCN1CCO[C@H]2c3cc(O)ccc3OC[C@@H]21
inactive: outcome (CRL-7250) | outcome (HEK293) | max response (HaCat) 3.96%

C=C(C)[C@H]1O[C@H]2CC[C@@]3(C)[C@@](O)(CC[C@H]4[C@@H]5OC(C)(C)[C@H]6C[C@@H]7C(=C)Cc8c(Cl)cc9[nH]c(c5c9c8[C@@]76O)[C@@]43C)[C@]23O[C@@H]3[C@H]1O
inactive: max response (CRL-7250) -5.7% | outcome (HEK293) | max response (HaCat) 4.01%

C[C@H](NC(=O)Cc1cc(F)cc(F)c1)C(=O)N[C@@H]1N=C(c2ccccc2)c2ccccc2N(C)C1=O
inactive: outcome (CRL-7250) | max response (HEK293) -14.2% | outcome (HaCat)

CCN1CC2(COC)C3[C@@H](OC)C4C1C3(C1C[C@]3(O)[C@H](OC(=O)c5ccccc5)C1[C@]4(OC(C)=O)[C@@H](O)[C@@H]3OC)[C@H](OC)C[C@H]2O (stereo partly specified)
inactive: max response (CRL-7250) -8.46% | max response (HEK293) -1.66% | max response (HaCat) 3.92%

COC(=O)[C@@]12C(=O)C(C)C(=O)[C@]1(C)C(C)=C[C@H]1[C@]3(C=O)CC[C@H](OC(C)=O)C(C)(C)[C@H]3CC[C@@]12C (stereo partly specified)
inactive: outcome (CRL-7250) | outcome (HEK293) | outcome (HaCat)

N#C[C@@H](O[C@@H]1O[C@H](CO[C@@H]2O[C@H](CO)[C@@H](O)[C@H](O)[C@H]2O)[C@@H](O)[C@H](O)[C@H]1O)c1ccccc1
inactive: max response (CRL-7250) 3.46% | max response (HEK293) 4.21% | outcome (HaCat)

CC[C@H]1CN2CC[C@H]1C[C@@H]2[C@@H](O)c1ccnc2ccc(OC)cc12
inactive: outcome (CRL-7250) | outcome (HEK293) | outcome (HaCat)

Cc1cc(C(=O)CN2CCCC2)c(C)n1-c1ccc(F)cc1
inactive: max response (CRL-7250) 1.13% and -6.04% | max response (HEK293) -9.04% | max response (HaCat) 1.57% and -29%

CCN1C[C@]2(COC)[C@H](O)C[C@H](OC)[C@]34[C@@H]5C[C@]6(O)[C@H](OC(=O)c7ccccc7)[C@@H]5[C@@](O)([C@H]([C@H](OC)[C@H]23)[C@@H]14)[C@@H](O)[C@@H]6OC
inactive: outcome (CRL-7250) | outcome (HEK293) | max response (HaCat) 1.58%

Clc1ccc(N2C[C@H]3CC[C@@H](C2)N3)nn1
inactive: max response (CRL-7250) -3.23% | max response (HEK293) 2.01% | max response (HaCat) -0.574%

O=C1C2CC=CCC2C(=O)N1SC(Cl)(Cl)Cl (stereo unspecified)
inactive: Potency (PC26) | Potency (PC49) | Potency (SC27B) | Potency (TAB109) | Potency (TAB113) | Potency (TAB165)

CC(CCc1ccc(O)cc1)O[C@@H]1O[C@H](CO[C@H]2OC[C@](O)(CO)[C@H]2O)[C@@H](O)[C@H](O)[C@H]1O (stereo partly specified)
inactive: outcome (CRL-7250) | outcome (HEK293) | outcome (HaCat)

CC1=CC2/C=C(\C)CCC(O)C3OC(C)(C)OC3CC(=O)OC23C(=O)NC(CC(C)C)C3C1C (stereo unspecified)
inactive: max response (CRL-7250) 0.49% | max response (HEK293) 2.48% | outcome (HaCat)

CC1C/C=C/C(O)C(O)CC/C=C/c2cc(O)cc(O)c2C(=O)O1 (stereo unspecified)
inactive: outcome (CRL-7250) | outcome (HEK293) | max response (HaCat) -2.35%

C/C=C(\C)C(=O)OC1C(C)OC(OC2C(C)OC(OC3CCC4(C)C(=CCC5C4CCC4(C)C(C(C)OC6OC(COC7OC(CO)C(O)C(O)C7O)C(O)C(O)C6O)CCC54O)C3)CC2OC)C(O)C1OC (stereo unspecified)
inactive: max response (CRL-7250) -8.85% | max response (HEK293) -2.95% | outcome (HaCat)

CCC(C)(C#N)O[C@@H]1O[C@H](CO)[C@@H](O)[C@H](O)[C@H]1O (stereo partly specified)
inactive: max response (CRL-7250) -24.5% | outcome (HEK293) | outcome (HaCat)

C=C1[C@@H]2CC[C@@]3(C)[C@H](c4ccoc4)OC(=O)C[C@]13O[C@H]1CC(=O)C(C)(C)[C@H](C(OC(C)=O)C(=O)OC)[C@]12C (stereo partly specified)
inactive: outcome (CRL-7250) | max response (HEK293) -1.58% | outcome (HaCat)
